# Measurements: PubChem BioAssay
# Several values for one entry are separate records, joined by “and”; a condition that tells them apart may be missing. Identical values can stand only once. Activity calls are given as the source filed them. Unless noted, no stated cut-off is given here; in the data, active means inhibition above about 80%; inactive means the rest.
# Columns and labels:
# [1] = P. berghei load reduction in hepatocytes – cell-based, HepG2, luciferase luminescence, HepG2 viability, primary screen (AID 624349; in the data active means parasite load remaining mostly below about 12%, no sharp cut-off; inactive means mostly above about 10%;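 further: 100% = mean of DMSO negative control wells on the same plate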); conditions: P. berghei liver stage in HepG2, luciferase luminescence, concentration not given here; parasite load remaining: stronger effect = lower value; viability: measured here: HepG2 viability without parasites
# [2] = test system: Aerobactin synthetase IucA (Klebsiella pneumoniae); experiment: inhibition of K. pneumoniae IucA enzyme – biochemical, Tocris library, absorbance (AID 1345561; call rule not given here;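 further: 100% = enzyme without compound and 0% = no enzyme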); conditions: purified IucA enzyme assay, absorbance (OD) read-out; stronger effect = lower value;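 tested at 8 µM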
# [3] = viability loss with induced miR-34 in A549 – imaging, A549 dox-inducible miR-34, nuclei and caspase counts, primary screen (AID 1347080;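 active means compounds whose cell count with miR-34 switched on is under 0.7 times the count with it off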); conditions: A549 miR-34 inducible, Hoechst nuclei count, 48 h
# [4] = MELAS cybrid and Rieske KO viability enhancers – cell-based, MELAS cybrids, Rieske KO mouse fibroblasts, CellTiter-Glo, primary screen (AID 1508586;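 active means mean z-score across replicates of 1.96 or higher in either the MELAS or the Rieske mutant cell line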;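 further: z relative to plate mean and SD of compound and empty wells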); conditions: low glucose
# [5] = galactose survival enhancers in mitochondrial complex I cybrids – cell-based, galactose medium, ATP luminescence, primary screen (AID 1645843;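 active means z-score of at least 1.8 in each of two replicates, scored against plate mean and spread of sample wells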;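 further: positive z means more ATP and so rescue of galactose-driven cybrid death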); conditions: complex I mutant cybrid cells, 72 h, stronger effect = higher value
# [6] = growth inhibition, single agent or in combination, cell-based, chromothripsis tumors, cisplatin or BGB combos (AID 1671449); conditions: LFS_MB_P medulloblastoma cells;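 further: cells exposed for 96 hours; 0% = vehicle DMSO and 100% = killing by high DMSO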
# [7] = growth inhibition, single agent and combos, cell-based, chromothripsis tumors, cisplatin or BGB combos (AID 1671450); conditions: HDN33 neuroblastoma cells, stronger effect = higher value;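 further: cells exposed to compound for four days; 0% = vehicle DMSO and 100% = cell killing by high DMSO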
# [8] = growth inhibition, single agents and combos, ICB984, cell-based, cisplatin or BGB combos, synergistic combos for chromothripsis tumors (AID 1671451; call rule not given here;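 further: cells exposed for 96 hours before readout; 0% = vehicle DMSO and 100% = killing by high DMSO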); conditions: ICB984 medulloblastoma cells, drug combinations, stronger effect = higher value
# [9] = growth inhibition, single agents and combos, LFS_MB_1R, cell-based, cisplatin or BGB combos, synergistic combos for chromothripsis tumors (AID 1671452); conditions: LFS_MB_1R medulloblastoma cells, stronger effect = higher value;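 further: cells exposed for 96 hours before readout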
# [10] = growth inhibition, single agents and combos, HTB85, cell-based, BGB or cisplatin IC20 combos, synergistic combos for chromothripsis tumors (AID 1671453); conditions: HTB85 osteosarcoma cells, drug combinations, stronger effect = higher value;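 further: cells exposed for 96 hours before readout; 0% = vehicle DMSO and 100% = high DMSO killing control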
# [11] = growth inhibition, single agents and combos, CRL2098, cell-based, BGB or cisplatin IC20 combos, synergistic combos for chromothripsis tumors (AID 1671454); conditions: CRL2098 osteosarcoma cells, drug combinations, stronger effect = higher value;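 further: cells exposed for 96 h before readout; 0% = vehicle DMSO and 100% = killing by high DMSO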
# [12] = growth inhibition, single agents and combos, HD-MB03, cell-based, BGB or cisplatin IC20 combos, synergistic combos for chromothripsis tumors (AID 1671455; in the data active means inhibition above about 83%;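 further: 0% = vehicle DMSO and 100% = high DMSO as cytotoxic control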); conditions: HD-MB03 medulloblastoma cells, stronger effect = higher value
# [13] = growth inhibition, single agents and combos, UWB1.289, cell-based, BGB or cisplatin combos, synergistic combos for chromothripsis tumors (AID 1671456); conditions: UWB1.289 ovarian carcinoma cells, stronger effect = higher value;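 further: cells exposed to compound for four days; 0% = vehicle DMSO and 100% = killing by high DMSO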
# [14] = growth inhibition, single agents and combos, LFS_MB_2R, cell-based, cisplatin combos, synergistic combos for chromothripsis tumors (AID 1671457); conditions: LFS_MB_2R medulloblastoma cells, stronger effect = higher value;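 further: cells exposed to compound for four days before readout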
# [15] = growth inhibition, MDA-MB-436, cell-based, BGB or cisplatin combos, synergistic combos for chromothripsis tumors (AID 1671458; call rule not given here;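 further: cells exposed for 96 hours; 0% = vehicle DMSO and 100% = killing by high DMSO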); conditions: MDA-MB-436 breast carcinoma growth inhibition, drug combinations, stronger effect = higher value
# [16] = UWB1.289_BRCA1 ovarian cancer growth, cell-based, BGB or cisplatin combinations (AID 1671459); conditions: UWB1.289 BRCA1 ovarian carcinoma, drug combinations, stronger effect = higher value
# [17] = drug combination toxicity in non-malignant astrocytes – cell-based, BGB or cisplatin IC20 combos, cytotoxicity control for chromothriptic childhood tumor combination screen (AID 1671460); conditions: Human astrocytes, viability inhibition, drug combinations, at 0.5 µM, stronger effect = higher value;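 further: cells exposed to compounds for 96 hours before viability readout; 0% = vehicle and 100% = killing control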
# [18] = BT084 cell growth, single and combined drugs, ICGC_MB145, cisplatin and BGB IC40 combos (AID 1671461); conditions: BT084 medulloblastoma cells, drug combinations, stronger effect = higher value;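 further: cells exposed to drugs for 96 hours; 0% = vehicle DMSO and 100% = high DMSO full killing control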
# [19] = RCMB18 cell growth, single agent and combined, cisplatin and BGB IC40 combos (AID 1671462); conditions: RCMB18 medulloblastoma cells, stronger effect = higher value;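 further: cells exposed to compound for four days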
# [20] = CRL1545 cell growth, single agent and combined, cisplatin and BGB IC20 combos (AID 1671464); conditions: CRL1545 osteosarcoma cells, stronger effect = higher value;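 further: cells exposed to compound for 96 hours before readout; 0% = vehicle DMSO and 100% = high DMSO killing control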
# [21] = measured here: combination with BGB IC40, at 0.05 µM
# [22] = measured here: with BGB IC20 combination, at 0.5 µM
# [23] = measured here: with cisplatin IC20 combination, at 0.5 µM
# [24] = measured here: combination with cisplatin, at 0.5 µM
# [25] = measured here: combination with cisplatin, at 5 µM
compound,measurement,setting,value
O=C(NC(NC(=S)Nc1ccc(F)c([N+](=O)[O-])c1)C(Cl)(Cl)Cl)C(c1ccccc1)c1ccccc1 (stereo not drawn),parasite load remaining,[1],37.9% (inactive)
same,viability,[1],150%
same,remaining activity,[2],80.1% (inactive)
same,fold change,"[3]; stronger effect = lower value, cell number ratio, induced over uninduced",0.886 (inactive) and 0.916 (inactive)
same,fold change,[3]; measured here: relative caspase fold change +Dox/-Dox,0.378 and 1.21
same,cell count,"[3]; measured here: total cells with miR-34 induction, stronger effect = lower value",1760 and 1260
same,cell count,[3]; measured here: total cells without miR-34 induction,1990 and 1380
same,z-score,"[4]; MELAS cybrid survival, CellTiter-Glo 48 h, stronger effect = higher value",-0.482 (inactive)
same,z-score,"[4]; Rieske KO mouse fibroblast survival, CellTiter-Glo 72 h",-0.549
same,z-score,[5],-0.7 (inactive)
same,inhibition,"[6]; at 0.5 µM, stronger effect = higher value",-14.4% (inactive) and -15.8% (inactive)
same,inhibition,"[6]; measured here: combination with BGB IC20, at 0.005 µM",-15.1% and -22%
same,inhibition,"[6]; measured here: combination with BGB IC40, at 0.005 µM",-12.9% and -23.4%
same,inhibition,[6]; [21],-2.89% and -34.1%
same,inhibition,"[6]; measured here: combination with cisplatin, at 0.5 µM, stronger effect = higher value",-21.5% and -41.9%
same,inhibition,"[6]; measured here: combination with cisplatin, at 5 µM, stronger effect = higher value",-21.2% and -42.7%
same,inhibition,"[7]; BGB combo, at 5 µM",-9.61% and -16%
same,inhibition,[7]; at 0.5 µM,-0.93% (inactive) and -12% (inactive)
same,inhibition,"[7]; cisplatin combo, at 5 µM",-12.1% and -4.83%
same,inhibition,[7]; [22],-8.76% and -21.5%
same,inhibition,[7]; [23],2.56% and -5.96%
same,inhibition,"[7]; single agent, at 5 µM",4.16% and -9.08%
same,inhibition,"[8]; BGB IC20 combo, at 0.005 µM",7.62% and 15.2%
same,inhibition,"[8]; BGB IC40 combo, at 0.005 µM",-20.7% and 11.9%
same,inhibition,"[8]; BGB IC40 combo, at 0.05 µM",35.5% and -11.2%
same,inhibition,[8]; at 0.5 µM,-22.3% (inactive) and -17.8% (inactive)
same,inhibition,"[8]; cisplatin combo, at 0.05 µM",33.7% and -15.2%
same,inhibition,"[8]; cisplatin combo, at 0.5 µM",-13.4% and -3.51%
same,inhibition,"[8]; cisplatin combo, at 5 µM",-12.5% and -33.8%
same,inhibition,"[8]; measured here: 5 uM single agent, at 5 µM",-8.95% and -2.73%
same,inhibition,[9]; at 0.5 µM,4.09% (inactive) and -12.4% (inactive)
same,inhibition,[9]; [21],-23.4% and -14.6%
same,inhibition,[9]; [24],-13.7% and -10.4%
same,inhibition,[9]; [25],30.6% and -30.6%
same,inhibition,[10]; at 0.5 µM,8.95% (inactive) and 0.41% (inactive)
same,inhibition,"[10]; measured here: with BGB IC20, at 0.5 µM",16.1% and 0.127%
same,inhibition,"[10]; measured here: with BGB IC20, at 5 µM",2.8% and -10.9%
same,inhibition,"[10]; measured here: with cisplatin IC20, at 0.5 µM",1.41% and -9.26%
same,inhibition,"[10]; measured here: with cisplatin IC20, at 5 µM",2.01% and -34.1%
same,inhibition,"[10]; single agent, at 5 µM",-3.27% and 7.66%
same,inhibition,[11]; at 0.5 µM,-40.5% (inactive) and -32.4% (inactive)
same,inhibition,"[11]; measured here: combination with BGB at IC20, at 0.5 µM",-40.4% and -25.9%
same,inhibition,"[11]; measured here: combination with cisplatin at IC20, at 0.5 µM",-32.4% and -44.5%
same,inhibition,[12]; at 0.5 µM,-6.28% (inactive) and -0.79% (inactive)
same,inhibition,"[12]; measured here: combo with BGB at IC20, at 0.5 µM",-4.65% and -5.29%
same,inhibition,"[12]; measured here: combo with cisplatin at IC20, at 0.5 µM",-1.73% and -0.093%
same,inhibition,[13]; at 0.5 µM,1.14% (inactive) and 7.56% (inactive)
same,inhibition,"[13]; measured here: inhibition with BGB combination, at 0.05 µM",-13.3% and -2.68%
same,inhibition,"[13]; measured here: inhibition with cisplatin combination, at 0.05 µM",-5.95% and 6.61%
same,inhibition,[14]; at 0.5 µM,-3.23% (inactive) and -7.87% (inactive)
same,inhibition,[14]; [24],-13.3% and -8.76%
same,inhibition,[14]; [25],-66.9% and -2.51%
same,inhibition,[15]; at 0.5 µM,-16.1% (inactive) and -3% (inactive)
same,inhibition,"[15]; measured here: BGB combination, at 0.5 µM",-8.94% and -6.88%
same,inhibition,"[15]; measured here: BGB combination, at 5 µM",-14.6% and -14.8%
same,inhibition,"[15]; measured here: cisplatin combination, at 0.5 µM",-23.9% and -0.178%
same,inhibition,"[15]; measured here: cisplatin combination, at 5 µM",-32.1% and -10.9%
same,inhibition,"[16]; BGB combination, concentration series, at 5 µM",0.384% and 38.2%
same,inhibition,[16]; at 0.5 µM,2.79% (inactive) and 5.22% (inactive)
same,inhibition,"[16]; cisplatin combination, concentration series, at 5 µM",64.5% and 45%
same,inhibition,[17],6.11% (inactive) and 4.43% (inactive)
same,inhibition,[17]; measured here: combo with BGB IC20,7.77% and 5.34%
same,inhibition,[17]; measured here: combo with cisplatin IC20,14.5% and -0.76%
same,inhibition,[18]; at 0.5 µM,-8.03% (inactive) and 6.1% (inactive)
same,inhibition,"[18]; cisplatin combination, at 0.5 µM",5.04% and -12.2%
same,inhibition,"[18]; cisplatin combination, at 5 µM",12.2% and 15.1%
same,inhibition,"[18]; measured here: BGB IC40 combination 0.05 uM, at 0.05 µM",8.16% and -30.4%
same,inhibition,"[18]; single agent, at 5 µM",13.4% and 28.8%
same,inhibition,[19]; at 0.5 µM,-8.16% (inactive) and -14.2% (inactive)
same,inhibition,"[19]; cisplatin combo, at 5 µM",-16.1% and 2.1%
same,inhibition,"[19]; measured here: BGB IC40 combination, at 0.05 µM",-2.84% and -11.5%
same,inhibition,[19]; [24],8.34% and 10.3%
same,inhibition,"[19]; single agent, at 5 µM",-30.9% and -16.7%
same,inhibition,[20]; at 0.5 µM,6.4% (inactive) and -19.7% (inactive)
same,inhibition,[20]; [22],25.3% and -10.2%
same,inhibition,[20]; [23],-5.35% and -26.5%
same,inhibition,"[20]; single agent, at 0.05 µM",5.52% and 12.5%
same,inhibition,"[20]; single agent, at 5 µM",4.21% and -26.5%
